Test results taken from PubChem BioAssay.

Test: COS7 lysate on small-molecule microarray, probe aHis, 635 nm (AID 1123);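 further: z-score combines 667nm fluorescence intensity with signal-to-noise per printed compound spot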
Conditions: COS7 cell lysate, fluorescence, higher = more signal
In the case of `Cc1nc2cc(Br)ccc2c(=O)n1Cc1cccc(O)c1`, the composite z-score is reported as 1.28.
Work on `C=C[C@@H](C)[C@H](O)c1ccc(OCCO)cc1` yielded a composite z-score of 0.28.
With `C=CCN1C(=O)[C@]2(O[C@H](CCO)[C@@H]([Si](C)(C)c3ccc(OC)cc3)[C@@H]2C)c2cc(NC(=O)c3ccc(OC)cc3)ccc21` the composite z-score was 0.13.
For `CCOC(=O)C[C@H]1[C@H](OC(=O)c2cc3ccccc3oc2=O)[C@@H](NC(=O)c2ccc3ccccc3c2)c2cc(OCCCO)ccc2N1C(=O)Cc1ccc(OC)cc1`, the composite z-score was 1.69.
Compound `COc1ccc(C#Cc2ccc3c(c2)[C@]2(C(=O)N3)[C@H](c3ccc(OCCO)cc3)N3[C@H](c4ccccc4)[C@H](c4ccccc4)OC(=O)[C@H]3[C@@H]2C(=O)N2CCc3cc(OC)c(OC)cc3C2)cc1` has a composite z-score of 2.04.
Compound `COC(=O)c1c2oc(c1C(=O)OC)C(=O)N1CCC[C@H]1Cn1nncc1CN(Cc1ccccc1)C(=O)N[C@H](CO)CC2` has a composite z-score of 0.214.
For `COC(=O)C(CC#Cc1ccc2c(c1)[C@]1(C(=O)N2)[C@H](c2ccc(O)cc2)N2[C@H](c3ccccc3)[C@H](c3ccccc3)OC(=O)[C@H]2[C@@H]1C(=O)N1CCCCCCC1)C(=O)OC`, the composite z-score was 2.46.
`C=C[C@H](C)[C@H](OC(=O)Nc1ccc(OC)cc1)c1ccc(OCCO)cc1` showed a composite z-score of 0.718.
Compound `[N-]=[N+]=NC[C@H](Cc1ccccc1)NC(=O)c1ccccc1` has a composite z-score of 0.12.
Compound `COc1ccc([Si](C)(C)[C@H]2[C@H](CC(=O)N3Cc4ccccc4C[C@H]3CO)O[C@@]3(C(=O)N(Cc4ccc(N5C(=O)c6cccc7cccc5c67)cc4)c4ccccc43)[C@@H]2C)cc1` has a composite z-score of 0.822.
For `COc1ccc([Si](C)(C)[C@H]2[C@H](CC(=O)N3CCC[C@H]3CO)O[C@@]3(C(=O)N(Cc4ccc(N5CCC5=O)cc4)c4ccccc43)[C@@H]2C)cc1`, the composite z-score was 2.24.
With `C=CCNC(=O)[C@H]1[C@@H]2C(=O)O[C@@H](c3ccccc3)[C@@H](c3ccccc3)N2[C@@H](c2ccc(OCCO)cc2)[C@]12C(=O)Nc1ccc(C#CCNC(N)=O)cc12` the composite z-score was 0.261.
`C=CCC(OC(C)=O)[C@@H]1[C@@H](N(Cc2cccc3ccccc23)C(=O)Cc2ccc(F)cc2)c2cc(OCCCO)ccc2N1C(=O)c1ccc(-c2ccccc2)cc1` (stereo partly specified) gave a composite z-score of 0.644.
Compound `CC1CC/C=C\[C@H]2OC34C=CCN(CCN5CCOCC5)C(=O)[C@H]3N(C(C)CO)C(=O)[C@@H]4C2C(=O)O1` (stereo partly specified) has a composite z-score of 1.57.
For `C=CCN1C(=O)[C@]2(O[C@H](CCO)[C@@H]([Si](C)(C)c3ccc(OC)cc3)[C@@H]2C)c2cc(N3C(=O)COc4ccccc43)ccc21`, the composite z-score was 0.751.
Compound `CN(C)C(=O)[C@]1(CCS(=O)(=O)c2ccccc2)N=C(c2ccc(OCCCO)cc2)O[C@@H]1c1ccccc1` has a composite z-score of 2.99.
With `Cc1ccccc1C(O)C1C=CC2C(=O)NC(=O)C2N1Nc1ccc(Cl)cc1Cl` (stereo unspecified) the composite z-score was 2.4.
`O=C1c2ccccc2[C@](Cc2ccccc2I)(C(=O)NC2CC2)[C@H](c2ccc(CO)cc2)N1Cc1ccccc1C(F)(F)F` gave a composite z-score of 1.88.
`Cc1ccc(C(C)CC(O)C2C=CC3C(=O)N(c4ccccc4)C(=O)C3N2Nc2ccc(C#N)cc2)o1` (stereo unspecified) showed a composite z-score of 3.21.
For `COc1ccc([Si](C)(C)[C@H]2[C@H](CCO)O[C@@]3(C(=O)N(Cc4ccccc4)c4ccc(N5C(=O)c6ccccc6Oc6ccccc65)cc43)[C@@H]2C)cc1`, the composite z-score was 1.47.
Compound `COCCOC(=O)N1C(=O)[C@@]2(c3cc(C#CC4=CCCCC4)ccc31)[C@H](C(=O)N1CCCCCCC1)[C@H]1C(=O)O[C@H](c3ccccc3)[C@H](c3ccccc3)N1[C@@H]2c1ccc(OCCO)cc1` has a composite z-score of 0.387.
For `CC(C)[C@H]1NC(=O)[C@@]23C(=O)N[C@@H](Cc4ccccc4)C2[C@H](C)[C@@]2(C)O[C@H]2C3/C=C/C/C=C\CNC(=O)[C@H](Cc2ccccc2)NC1=O` (stereo partly specified), the composite z-score was 0.836.
Compound `CC(C)=CCCC(C)=CC(O)C1C=CC2C(=O)N(c3ccccc3)C(=O)C2N1Nc1ccccc1F` (stereo unspecified) has a composite z-score of 1.3.
In the case of `CC(C)C[C@@H]1NC(=O)CNC(=O)[C@@]23C(=O)N[C@@H](Cc4ccccc4)C2[C@H](C)[C@@]2(C)O[C@H]2C3/C=C/C/C=C\CNC1=O` (stereo partly specified), the composite z-score is reported as 0.718.
For `COC(=O)[C@@]1(Cc2ccc(F)cc2)[C@H]2c3cc(C(=O)N(C)C)n(Cc4ccc(O)c(OC)c4)c3C[C@H]2CN1C(=O)c1ccccc1`, the composite z-score was 1.08.
Work on `C=C(COC)C(=O)CC[C@@H](OC(=O)c1cccnc1)c1ccccc1OCCO` yielded a composite z-score of 0.105.
`CN(C)CCCNC(=O)[C@@H]1c2ccccc2C(=O)N(C2CCCCC2)[C@H]1c1ccc(CO)cc1` showed a composite z-score of 1.38.
With `COc1cc(NN2C(C(O)c3ccc(I)cc3)C=CC3C(=O)N(c4ccccc4)C(=O)C32)cc(OC)c1OC` (stereo unspecified) the composite z-score was 3.02.
`Cc1ccc([C@H]2C(C(=O)O)=C[C@@H](C(C)(C)C)N2S(=O)(=O)c2ccc(C)cc2)cc1` showed a composite z-score of 1.99.
Work on `CC(C)OC(=O)CC(=O)CC(O)c1ccc([N+](=O)[O-])cc1` (stereo unspecified) yielded a composite z-score of 0.666.
For `NC(=O)N1C(=O)C2C(C1=O)C1C=C(CCCO)C2C(C2CC2)N1Cc1cccc(OC(F)(F)F)c1` (stereo unspecified), the composite z-score was 0.518.
For `CC(CO)N1C(=O)[C@@H]2[C@H]3C(=O)OCC=C[C@H]3OC23C=CCN(c2ccc(Cl)cc2)C(=O)[C@@H]13` (stereo partly specified), the composite z-score was -0.224.
For `NC(=O)[C@@H]1[C@H]2C(=O)O[C@H](c3ccccc3)[C@H](c3ccccc3)N2[C@H](c2ccc(OCCO)cc2)[C@@]12C(=O)Nc1ccc(C#CCCO)cc12`, the composite z-score was 0.661.
`CCOC(=O)C[C@H]1[C@H](OC(=O)c2ccc(C(=O)c3ccccc3)cc2)[C@@H](NC(=O)CC(C)C)c2cc(OCCCO)ccc2N1C(=O)Cc1ccc(OC)cc1` showed a composite z-score of 1.26.
`COCCCNC(=O)[C@@]1(c2ccc([N+](=O)[O-])cc2)CC(=O)N(CC23CC4CC(CC(C4)C2)C3)[C@@H]1c1ccc(CO)cc1I` showed a composite z-score of 1.61.
`C=C(/C(=C/C[C@@H](OC(C)=O)c1ccc(CO)o1)c1cc(C(=O)OC)ccc1OC)C(C)C` showed a composite z-score of 1.31.
